Experimental data published in PubChem BioAssay.
Activity calls are given as the source filed them.

Experiments:
[1] = system: Human papillomavirus type 1a protein E7 (residues 44-93); assay: HPV1a E7 fragment binders on microarrays, primary screen, biochemical, small-molecule microarray, residues 44-93, 635 nm fluorescence (AID 1108); details: small-molecule microarray binding, fluorescence 635 nm; higher = more signal;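 also: E7 fragment applied at 1 µg/mL in TBST for 1 h at 4 C; score combines spot fluorescence with its signal to noise ratio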
[2] = modulators of HCV replicon luciferase signal, primary screen, HCV replication inhibitor project, Huh7 cells, luciferase reporter (AID 1109); details: 48 h, higher = more signal;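 also: huh7 hepatoma cells harbouring a luciferase neomycin HCV replicon reporter; luciferase luminescence as measure of HCV replicon replication; test concentration not given here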
[3] = target: Left-right determination factor 2 (Homo sapiens) (UniProt O00292); assay: LEFTY2 binders on small-molecule microarrays, primary screen, biochemical, small-molecule microarray, 635 nm fluorescence scan (AID 1110); details: LEFTY2 binding, higher = more signal
Sequence of Left-right determination factor 2 (Homo sapiens) (O00292 whole entry, looked up): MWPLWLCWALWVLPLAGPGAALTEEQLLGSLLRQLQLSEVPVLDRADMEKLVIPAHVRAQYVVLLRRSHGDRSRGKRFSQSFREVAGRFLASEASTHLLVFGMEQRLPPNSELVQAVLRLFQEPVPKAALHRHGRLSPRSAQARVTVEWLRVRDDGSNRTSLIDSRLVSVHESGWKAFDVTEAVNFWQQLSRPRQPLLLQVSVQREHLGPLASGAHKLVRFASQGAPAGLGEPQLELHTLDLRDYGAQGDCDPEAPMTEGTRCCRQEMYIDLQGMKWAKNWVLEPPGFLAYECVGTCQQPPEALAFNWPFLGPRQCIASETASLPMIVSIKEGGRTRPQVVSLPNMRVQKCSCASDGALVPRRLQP

[4] = target: Calmodulin-1 (Homo sapiens) (UniProt P0DP23); assay: CALM1 binders on microarrays, EGTA buffer, profiling panel, biochemical, small-molecule microarray, Cy5-labelled CALM1 (AID 1111); details: Cy5-CALM1 binding fluorescence, higher = more signal;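 also: labelled calmodulin applied in Tris saline Tween buffer holding calcium plus EGTA and DTT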
[5] = target: Calmodulin-1 (Homo sapiens) (UniProt P0DP23); assay: calcium-bound CALM1 binders on microarrays, profiling panel, artefact control for SMM control-protein annotation, biochemical, small-molecule microarray, Cy5-labelled CALM1, plus calcium (AID 1112); details: Cy5-CALM1 binding fluorescence, higher = more signal;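 also: score merges spot fluorescence with signal to noise from triplicate slides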
[6] = small-molecule microarray binders of probe aWnt5a, primary screen, biochemical, biotinylated probe, 635/667 nm fluorescence (AID 1113); details: higher = more signal;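 also: score merges 667 nm fluorescence intensity with signal-to-noise per printed feature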
[7] = small-molecule microarray binders of probe aShh, primary screen, biochemical, biotinylated probe, 635/667 nm fluorescence (AID 1114); details: higher = more signal;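 also: probe is biotin-labelled aShh protein from a stem cell growth factor screen; measures binding of labelled protein to compounds printed on the slide; score merges feature fluorescence at 667 nm with signal-to-noise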
[8] = small-molecule microarray binders of probe aNog, primary screen, biochemical, biotinylated probe, 635/667 nm fluorescence (AID 1115); details: higher = more signal;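 also: probe is biotinylated aNog protein used at 0.15 µg/mL for 1 h at 4 C; z-score combines 667 nm fluorescence of each spot with its signal to noise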
[9] = target: Torsin-1A-interacting protein 1 (Homo sapiens) (UniProt Q5JTV8); assay: LAP1 binders from COS7 cell lysate, primary screen, small-molecule microarray, 635/667 nm fluorescence (AID 1116); details: COS7-hLAP1 lysate binding, 635 nm fluorescence, higher = more signal
Sequence of Torsin-1A-interacting protein 1 (Homo sapiens) (Q5JTV8 whole entry, looked up): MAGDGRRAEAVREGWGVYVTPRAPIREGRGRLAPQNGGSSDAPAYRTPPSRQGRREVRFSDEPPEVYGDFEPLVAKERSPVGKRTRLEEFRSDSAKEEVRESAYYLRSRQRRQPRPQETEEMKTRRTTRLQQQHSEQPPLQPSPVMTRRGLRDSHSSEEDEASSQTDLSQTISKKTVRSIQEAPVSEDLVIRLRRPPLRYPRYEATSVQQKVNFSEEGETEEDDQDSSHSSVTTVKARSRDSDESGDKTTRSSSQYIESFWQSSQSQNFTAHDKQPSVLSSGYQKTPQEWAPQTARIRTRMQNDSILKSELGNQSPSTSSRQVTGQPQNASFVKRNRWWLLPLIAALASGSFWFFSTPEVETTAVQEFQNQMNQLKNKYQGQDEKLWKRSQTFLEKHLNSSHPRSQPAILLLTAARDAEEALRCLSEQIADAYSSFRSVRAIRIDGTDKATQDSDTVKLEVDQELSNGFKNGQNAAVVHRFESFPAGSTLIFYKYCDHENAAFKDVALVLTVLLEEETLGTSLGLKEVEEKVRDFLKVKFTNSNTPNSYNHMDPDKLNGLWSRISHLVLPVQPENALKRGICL

[10] = target: Alpha-bungarotoxin (Bungarus multicinctus) (UniProt P60615); assay: alpha-bungarotoxin binders on microarray, profiling panel, artefact control for SMM control protein annotation, biochemical, small-molecule microarray, Alexa647 label, 635/667 nm fluorescence (AID 1117); details: alpha-BTX-A647 binding fluorescence, higher = more signal
Sequence of Alpha-bungarotoxin (Bungarus multicinctus) (P60615 whole entry, looked up): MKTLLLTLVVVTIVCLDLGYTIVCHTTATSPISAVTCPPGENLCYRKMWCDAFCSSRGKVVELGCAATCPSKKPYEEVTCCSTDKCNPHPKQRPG

Albumin (Bos taurus) = Albumin (Bos taurus) (UniProt P02769); assay: bovine serum albumin binders on microarray, profiling panel, artefact control for SMM control protein annotation, biochemical, small-molecule microarray, Alexa647 label, 635/667 nm fluorescence (AID 1118); details: BSA-A647 binding, fluorescence 635 nm, higher = more signal;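 also: score merges 667 nm emission intensity and signal-to-noise per printed compound spot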
Sequence of Albumin (Bos taurus) (P02769 whole entry, looked up): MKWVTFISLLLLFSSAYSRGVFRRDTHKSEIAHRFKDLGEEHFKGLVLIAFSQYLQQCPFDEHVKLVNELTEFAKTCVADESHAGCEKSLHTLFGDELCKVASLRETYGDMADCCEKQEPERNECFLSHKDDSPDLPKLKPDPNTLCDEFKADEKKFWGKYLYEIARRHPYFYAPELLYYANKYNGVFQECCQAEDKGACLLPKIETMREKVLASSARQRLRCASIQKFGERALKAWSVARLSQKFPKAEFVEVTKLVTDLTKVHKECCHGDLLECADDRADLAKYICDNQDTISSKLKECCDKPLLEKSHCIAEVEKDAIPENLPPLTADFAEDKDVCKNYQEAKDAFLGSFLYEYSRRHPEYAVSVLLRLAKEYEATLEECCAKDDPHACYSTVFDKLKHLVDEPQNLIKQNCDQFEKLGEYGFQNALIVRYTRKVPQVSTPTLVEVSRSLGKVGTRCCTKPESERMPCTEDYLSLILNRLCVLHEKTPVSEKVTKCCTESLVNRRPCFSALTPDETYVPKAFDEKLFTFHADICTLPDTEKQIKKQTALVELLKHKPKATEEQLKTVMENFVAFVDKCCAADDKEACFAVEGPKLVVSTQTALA

[11] = small-molecule microarray binders of probe aXIP, primary screen, biochemical, NeuroSMM set, 635/667 nm fluorescence (AID 1119); details: higher = more signal, called active from +8 up or from −8 down;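 also: probe is the protein aXip251-270 applied at 1 µg/mL to compound-printed slides; binding of probe to printed compounds measured as 667 nm fluorescence plus signal to noise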
[12] = small-molecule binders of probe aNOTCH3, primary screen, biochemical, small-molecule microarray, 635/667 nm fluorescence (AID 1120); details: higher = more signal;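 also: probe is a biotin-tagged antibody raised against NOTCH3 rather than NOTCH3 protein; score merges spot fluorescence near 667 nm with spot signal to noise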
[13] = small-molecule binders of probe aNOTCH2, primary screen, biochemical, small-molecule microarray, 635/667 nm fluorescence (AID 1121); details: higher = more signal;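 also: score merges feature fluorescence read at 667 nm with its signal to noise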
[14] = target: Carbonic anhydrase 2 (Homo sapiens) (UniProt P00918); assay: CAII small-molecule binders, profiling panel, biochemical, small-molecule microarray, Alexa647-labelled CAII (AID 1122); details: CAII-A647 binding fluorescence, higher = more signal
[15] = COS7 lysate on small-molecule microarray, probe aHis, 635 nm (AID 1123); details: COS7 cell lysate, fluorescence, higher = more signal;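 also: z-score combines 667nm fluorescence intensity with signal-to-noise per printed compound spot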
[16] = compound binding in COS7 lysate, probe aLAP1, primary screen, cell lysate, small-molecule microarray (AID 1124); details: probe aLAP1, fluorescence, higher = more signal;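 also: lysate comes from COS7 cells expressing LAP1 and is applied at 0.3 µg/mL; score merges spot fluorescence near 667 nm with signal-to-noise over triplicate slides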
Sam68 (KHDRBS1) = assay: Sam68 small-molecule binders, primary screen, biochemical, small-molecule microarray, 635 nm fluorescence (AID 1125); details: small-molecule microarray binding, higher = more signal;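 also: score merges 667 nm channel intensity with signal to noise over triplicate slides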
[17] = system: Chordin-like protein 2 (CHRDL2); assay: CHRDL2 small-molecule binders, primary screen, biochemical, small-molecule microarray, 635 nm fluorescence (AID 1126); details: small-molecule microarray binding, fluorescence 635 nm; higher = more signal;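 also: printed compound slides probed with Chrdl2 protein at 4 µg/mL for 1 h at 4 C; score merges 667 nm emission intensity with signal to noise over three replicate slides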
[18] = target: Concanavalin-A (Canavalia ensiformis) (UniProt P02866); assay: ConA small-molecule binders, primary screen, artefact control for SMM control protein annotation, biochemical, small-molecule microarray, Alexa647 label, 635 nm (AID 1127); details: ConA-A647 binding fluorescence, higher = more signal;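 also: z combines 667 nm emission intensity with signal-to-noise across three replicate slides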
Sequence of Concanavalin-A (Canavalia ensiformis) (P02866 whole entry, looked up): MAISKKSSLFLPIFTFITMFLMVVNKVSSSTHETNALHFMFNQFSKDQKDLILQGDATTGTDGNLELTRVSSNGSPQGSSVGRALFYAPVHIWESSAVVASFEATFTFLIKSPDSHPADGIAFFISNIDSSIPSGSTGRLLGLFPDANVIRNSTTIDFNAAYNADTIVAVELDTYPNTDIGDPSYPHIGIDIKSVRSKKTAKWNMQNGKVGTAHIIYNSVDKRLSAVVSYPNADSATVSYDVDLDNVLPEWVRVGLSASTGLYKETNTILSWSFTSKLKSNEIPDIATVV

Structure (SMILES)	composite z-score [1]	z-score [2]	composite z-score [3]	composite z-score [4]	composite z-score [5]	composite z-score [6]	composite z-score [7]	composite z-score [8]	composite z-score [9]	composite z-score [10]	composite z-score (Albumin (Bos taurus))	composite Z-score [11]	composite z-score [12]	composite z-score [13]	composite z-score [14]	composite z-score [15]	composite z-score [16]	composite z-score (Sam68 (KHDRBS1))	composite z-score [17]	composite z-score [18]
CCC[C@@H]1[C@@H](Sc2ccccc2)[C@@H](C(=O)O)[C@H](c2ccc(C)cc2)N1S(=O)(=O)c1ccc(C)cc1	1.47	-1.57	0.241	1.87	0.859	0.108	-0.0866	-0.0987	0.425	1.41	0.771	0.398 (inactive)	0.322	-0.0794	0.594	2.65	1.39	1.33	-0.432	1.23
COC(=O)Cn1c(C(=O)N(C)C)cc2c1C[C@H]1CN(C(=O)c3ccccc3)[C@@](Cc3ccc(OC)cc3)(C(=O)OC)[C@@H]21	1.3	-1.69	-0.212	0.966	-0.39	0.409	0.297	2.26	1.8	0.299	0.938	-0.945 (inactive)	0.332	-0.037	0.845	3.28	-0.0169	1.08	-0.108	0.812
COc1ccc(NC(=O)O[C@H]2[C@H](OC(=O)Nc3ccc4c(c3)OCO4)[C@H](OC(=O)Nc3ccc4c(c3)OCO4)[C@@H](OC)O[C@@H]2CO)cc1	1.08	0.0346	-0.0444	0.888	-0.958	-0.0643	0.0469	-0.147	0.94	0.425	-0.0357	-0.102 (inactive)	0.037	-0.117	0.609	1.36	1.16	1.26	0.0872	1.02
